Compound activity from PubChem.
This is a sample that favours compounds with a hit; in the whole collection about 2.3% have one here.
Bcl-xL primary – inhibitors of human Bcl-xL. Q07817. GST-Bcl-xL / FITC-Bim BH3 peptide fluorescence polarization. inhibition, % at 10.9 µM. 0.7% of 320,000 active;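 active = inhibition above the mean of all tested compounds plus 3 SD, cutoff set per campaign, cut at about 30% in these data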;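 note: 0% = DMSO wells and 100% = unlabeled Bim-BH3 peptide competitor; inhibitors lower millipolarization by displacing the labeled peptide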
Target sequence (Q07817 whole entry, looked up): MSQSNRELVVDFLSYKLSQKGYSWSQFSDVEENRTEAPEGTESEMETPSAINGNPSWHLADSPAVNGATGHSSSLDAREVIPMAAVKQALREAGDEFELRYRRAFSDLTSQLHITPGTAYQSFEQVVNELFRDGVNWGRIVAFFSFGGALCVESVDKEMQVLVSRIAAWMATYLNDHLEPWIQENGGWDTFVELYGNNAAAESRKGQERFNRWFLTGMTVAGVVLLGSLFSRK
Mcl1-Noxa inh – disrupts binding of human Mcl-1 to Noxa peptide; Q07820; TR-FRET Mcl-1/Noxa peptide binding, 2 h; inhibition, % at 21.7 µM; 1.5% of 220,000 active;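 active = compounds that cut the protein-peptide binding signal by more than 50% relative to plate controls in a single-dose test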;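 note: His-tagged Mcl-1 with rhodamine Noxa BH3 peptide and terbium anti-His antibody; 0% = Mcl-1 plus Noxa peptide wells and 100% = peptide-only wells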
GLD-1 TGE inh – GLD-1-TGE RNA interaction inhibition (C. elegans); inhibition, % at 5.96 µM; AID 2280; purified GLD-1 + fluorescein TGE RNA, fluorescence polarization; Q17339; 0.44% of 320,000 active;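 active = percent inhibition above a per-plate cutoff, the plate mean of test compounds plus 3 SD, cut at about 30% in these data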;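 note: 0% = DMSO wells with GLD-1 and probe and 100% = wells lacking GLD-1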
Target sequence (Q17339 whole entry, looked up): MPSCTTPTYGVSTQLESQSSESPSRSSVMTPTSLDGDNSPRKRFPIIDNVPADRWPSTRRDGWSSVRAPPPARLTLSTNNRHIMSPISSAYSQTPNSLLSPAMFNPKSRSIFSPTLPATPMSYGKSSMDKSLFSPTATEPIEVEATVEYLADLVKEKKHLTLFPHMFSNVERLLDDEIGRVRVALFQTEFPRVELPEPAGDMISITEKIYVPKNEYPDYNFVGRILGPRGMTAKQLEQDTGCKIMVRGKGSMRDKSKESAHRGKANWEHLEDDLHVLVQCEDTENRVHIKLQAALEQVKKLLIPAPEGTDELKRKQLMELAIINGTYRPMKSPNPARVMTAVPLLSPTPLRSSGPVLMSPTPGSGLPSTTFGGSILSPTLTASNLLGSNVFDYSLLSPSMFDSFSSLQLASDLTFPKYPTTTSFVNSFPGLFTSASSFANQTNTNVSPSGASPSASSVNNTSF
MCL1 BIM primary – disrupts human MCL1 binding to BIM-BH3 peptide | Q07820 | GST-MCL1 / FITC-Bim-BH3 fluorescence polarization | inhibition, % at 10.9 µM | 0.68% of 320,000 active;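 active = inhibition above the mean inhibition of all tested compounds plus 3 SD, set per campaign, cut at about 40% in these data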;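 note: 0% = DMSO wells and 100% = unlabeled Bim-BH3 peptide control; higher means more loss of mP so more displacement of Bim peptide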
Bim-Mcl-1 – disrupts Bim peptide binding to human Mcl-1; Q07820; inhibition, % at 10 µM; Bead-based flow cytometry, Bim peptide-Mcl-1 binding; 0.1% of 190,000 active; in the data active = inhibition above about 40%;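 note: 0% = no compound tracer wells and 100% = peptide blocker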
Mcl1 Bid PPI – Mcl-1/Bid interaction inhibition | inhibition, % at 21.7 µM | TR-FRET Mcl-1/Bid-Dy647 peptide binding, 1536-well | 0.97% of 220,000 active;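 active = compounds that cut the binding signal by more than half at the single screening dose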;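 note: His-tagged Mcl-1 with europium anti-His antibody binding Bid BH3 peptide; 0% = Mcl-1 plus peptide wells and 100% = peptide-only wells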
Active calls of the source: *.

For COc1cc(C)ccc1OCCCCN1CC(C)OC(C)C1 (stereo unspecified) the results were Bcl-xL primary 8, Mcl1-Noxa inh 29, GLD-1 TGE inh 5, MCL1 BIM primary 5, Bim-Mcl-1 -2 and Mcl1 Bid PPI 52*.
For COc1ccc(-c2nn3c(-c4ccco4)nnc3s2)cc1OC the results were Bcl-xL primary 10, Mcl1-Noxa inh 35, GLD-1 TGE inh 5, MCL1 BIM primary -1, Bim-Mcl-1 20 and Mcl1 Bid PPI -30.
O=C(O)C(O)c1ccccc1 (stereo unspecified) was read as Bcl-xL primary 4, Mcl1-Noxa inh -13, GLD-1 TGE inh -2, MCL1 BIM primary -3, Bim-Mcl-1 -1 and Mcl1 Bid PPI 8.
Screening O=[N+]([O-])c1cccc(N/N=C/c2cccc(O)c2O)c1 returned Bcl-xL primary 4, Mcl1-Noxa inh 67*, GLD-1 TGE inh 6, MCL1 BIM primary 3, Bim-Mcl-1 4 and Mcl1 Bid PPI -35.
For CCOCCCNC(=S)N1CCC(C(=O)c2ccc3c(c2)OCCO3)CC1 the results were Bcl-xL primary 2, Mcl1-Noxa inh 72*, GLD-1 TGE inh 2, MCL1 BIM primary 5, Bim-Mcl-1 2 and Mcl1 Bid PPI -8.
CCOC(=O)c1c2ccc(OCC(=O)N/N=C/c3ccc(C)cc3)cc2n2ccccc12 was read as Bcl-xL primary 8, Mcl1-Noxa inh 41, GLD-1 TGE inh 5, MCL1 BIM primary 4, Bim-Mcl-1 0 and Mcl1 Bid PPI 73*.
For COc1ccc2c(c1)Sc1ccccc1N2CCN(C)C the results were Bcl-xL primary 1, Mcl1-Noxa inh 31, GLD-1 TGE inh -4, MCL1 BIM primary -1, Bim-Mcl-1 -1 and Mcl1 Bid PPI 36.
COc1cc(-c2csc(NC3CCCCC3)n2)cc(OC)c1OC was read as Bcl-xL primary 1, GLD-1 TGE inh 2 and MCL1 BIM primary 2.
`Nc1c(C(=O)Nc2nccs2)sc2nc(-c3cccs3)cc(C(F)(F)F)c12` gave Bcl-xL primary 31*, Mcl1-Noxa inh 32, GLD-1 TGE inh 20, MCL1 BIM primary 33, Bim-Mcl-1 -3 and Mcl1 Bid PPI 32.
`COC(=O)c1ccc(-c2ccc(C(c3c(C)[nH][nH]c3=O)c3c(C)[nH][nH]c3=O)o2)cc1` gave Bcl-xL primary 3, Mcl1-Noxa inh 68*, GLD-1 TGE inh -6, MCL1 BIM primary 4, Bim-Mcl-1 6 and Mcl1 Bid PPI -74.
For O=C(CNC(=O)C12CC3CC(CC(C3)C1)C2)NCc1ccccc1 the results were Bcl-xL primary -1, GLD-1 TGE inh 7 and MCL1 BIM primary -5.
Screening O=C(COc1ccc(Br)cc1)Nc1ccncc1 returned Bcl-xL primary 3, Mcl1-Noxa inh 5, GLD-1 TGE inh 4, MCL1 BIM primary 2, Bim-Mcl-1 -2 and Mcl1 Bid PPI -8.
For O=C(CN1C(=O)c2cccnc2Oc2ccc(Cl)cc21)N1CCOCC1 the results were Bcl-xL primary 5, GLD-1 TGE inh 5 and MCL1 BIM primary 7.
CCCCC1=CC2=C(c3ccco3)C(=O)C(C)(OC(=O)c3ccc(OC)cc3)C(=O)C2=CN1CCOC (stereo unspecified) was read as Bcl-xL primary 18, Mcl1-Noxa inh 3, GLD-1 TGE inh 16, MCL1 BIM primary 23 and Mcl1 Bid PPI -133.
`COc1cc(NS(=O)(=O)c2ccc(NC(=O)CCC(=O)O)cc2)nc(OC)n1` gave Bcl-xL primary 10, GLD-1 TGE inh 0 and MCL1 BIM primary -6.
`CCC(CC)=N/N=C/c1c(O)n(CC)c2cc(C3=NNC(=O)CC3)ccc12` gave Bcl-xL primary -1, Mcl1-Noxa inh 49, GLD-1 TGE inh -20, MCL1 BIM primary 5, Bim-Mcl-1 9 and Mcl1 Bid PPI 66*.
Screening CCc1ccc(C(=O)/C=C/NCc2ccc(F)cc2)cc1 returned Bcl-xL primary 2, Mcl1-Noxa inh 13, GLD-1 TGE inh 1, MCL1 BIM primary -2, Bim-Mcl-1 -10 and Mcl1 Bid PPI 53*.
Screening O=c1oc2cc(O)ccc2cc1-c1nc2c(s1)CCc1ccccc1-2 returned Bcl-xL primary 37*, Mcl1-Noxa inh 54*, GLD-1 TGE inh 100*, MCL1 BIM primary 27 and Mcl1 Bid PPI -37.
For CC1CCN(C(=O)CSC2=NS(=O)(=O)c3cc(F)ccc3N2)CC1 the results were Bcl-xL primary 4, GLD-1 TGE inh -10 and MCL1 BIM primary 3.
`Cc1ccc(-c2cc(C(=O)OCC(=O)N(C)C3CCS(=O)(=O)C3)c3ccccc3n2)o1` (stereo unspecified) gave Bcl-xL primary 25, Mcl1-Noxa inh 78*, GLD-1 TGE inh 2, MCL1 BIM primary 22, Bim-Mcl-1 1 and Mcl1 Bid PPI -61.
Screening COc1cc(C)ccc1OCCOCCOc1cccc2ccc(C)nc12 returned Bcl-xL primary 4, Mcl1-Noxa inh 17, GLD-1 TGE inh 7, MCL1 BIM primary -7, Bim-Mcl-1 0 and Mcl1 Bid PPI -13.
c1ccc(-c2nccc(-c3ccc(-n4cnc5ccccc54)cc3)n2)cc1 was read as Bcl-xL primary -5, Mcl1-Noxa inh -117, GLD-1 TGE inh 7, MCL1 BIM primary -9, Bim-Mcl-1 10 and Mcl1 Bid PPI 55*.
`CC1CCN(CCOc2ccccc2-c2ccccc2)CC1` gave Bcl-xL primary 12, Mcl1-Noxa inh 19, GLD-1 TGE inh 3, MCL1 BIM primary 3, Bim-Mcl-1 0 and Mcl1 Bid PPI 28.
COc1cc(/C=N\NC(=O)c2ccc(-c3ccccc3)cc2)cc(Br)c1O was read as Bcl-xL primary -4, GLD-1 TGE inh -1 and MCL1 BIM primary -3.
`O=[N+]([O-])c1cc(F)c2cccnc2c1O` gave Bcl-xL primary -1, Mcl1-Noxa inh -30, GLD-1 TGE inh -1, MCL1 BIM primary -6 and Mcl1 Bid PPI -109.
`COc1cc(/C=C2\SC(N)=NC2=O)cc(Cl)c1O` gave Bcl-xL primary -29, GLD-1 TGE inh -76 and MCL1 BIM primary -52.
`O=[N+]([O-])c1ccc(O)c2cccnc12` gave Bcl-xL primary 44*, Mcl1-Noxa inh 25, GLD-1 TGE inh 13, MCL1 BIM primary 48*, Bim-Mcl-1 -1 and Mcl1 Bid PPI -38.
For Cc1ccc2c(c1)[C@H]1[C@H](CO2)[C@H](c2ccccc2)[C@]2(C)C(=O)N(Cc3ccc(Cl)cc3)CC(=O)N12 the results were Bcl-xL primary -5, GLD-1 TGE inh -4 and MCL1 BIM primary -9.
`CC1CCN(CCCCOc2ccccc2[N+](=O)[O-])CC1` gave Bcl-xL primary 5, Mcl1-Noxa inh -1, GLD-1 TGE inh 10, MCL1 BIM primary 6, Bim-Mcl-1 1 and Mcl1 Bid PPI 53*.
O=C(N/N=C/c1cc(Br)ccc1O)c1ccncc1 was read as Bcl-xL primary 2, Mcl1-Noxa inh -69, GLD-1 TGE inh -2, MCL1 BIM primary 1 and Mcl1 Bid PPI -104.
